Laboratory results from PubChem BioAssay AID1159580 (chemical genetic matrix, 2015).
“And” between values parts separate entries of the source, which are not always exact repeats. Equal entries are not always repeated. Screen size: about 5,500 compounds; about 2,000 (36%) were called active. Inconclusive results (about 18%) are left out. Rule as the data show it: active = normalized growth mostly below about 0.91 (no sharp cut-off); inconclusive = no clear call, values can overlap the other calls; inactive = mostly above about 0.92. The list shows a part of the results.

Assay: chemical genetic growth profiling, strain panel (AID 1159580);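 also: tested at 20 µM; growth read once vehicle control cultures reached saturation at 30 °C; 1 = growth at the plate median or of vehicle wells; lower values mean less growth of the strain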
Conditions: S. cerevisiae deletion strains, growth OD

Measured: normalized growth

COc1ccc2c(c1)c(CC(=O)O)c(C)n2C(=O)c1ccc(Cl)cc1
inactive: locus YAL013W, strain DEP1, active compounds read low 1.01 | locus YAL021C, strain ccr4, active compounds read low 0.987 | locus YAL026C, strain drs2, active compounds read low 0.974 | locus YAL030W, strain snc1, active compounds read low 0.988 | locus YAL040C, strain CLN3, active compounds read low 0.997 | locus YBL061C, strain skt5, active compounds read low 0.959 | locus YBR009C, strain hhf1, active compounds read low 0.931 | locus YBR021W, strain FUR4, active compounds read low 1 | locus YBR023C, strain chs3, active compounds read low 0.969 | locus YBR171W, strain sec66, active compounds read low 0.967 | locus YBR229C, strain ROT2, active compounds read low 1 | locus YBR231C, strain swc5, active compounds read low 0.972 | locus YBR279W, strain paf1, active compounds read low 0.988 | locus YCL011C, strain gbp2, active compounds read low 0.921 | locus YCL016C, strain dcc1, active compounds read low 0.919 | locus YCL029C, strain bik1, active compounds read low 0.988 | locus YCL061C, strain MRC1 (second series), active compounds read low 1.01 | locus YCL061C, strain MRC1, active compounds read low 0.96 | locus YCL069W, strain vba3, active compounds read low 0.986 | locus YCR088W, strain abp1, active compounds read low 0.99 | locus YDL005C, strain med2, active compounds read low 0.973 | locus YDL035C, strain GPR1, active compounds read low 1.02 | locus YDL040C, strain nat1, active compounds read low 0.991 | locus YDL074C, strain BRE1, active compounds read low 1.02 | locus YDL101C, strain DUN1, active compounds read low 1.01 | locus YDL185W, strain tfp1, active compounds read low 0.973 | locus YDL192W, strain arf1, active compounds read low 0.998 | locus YDR001C, strain nth1, active compounds read low 0.978 | locus YDR069C, strain doa4, active compounds read low 1.01 | locus YDR101C, strain arx1, active compounds read low 1.02 | locus YDR137W, strain rgp1, active compounds read low 0.95 | locus YDR159W, strain sac3, active compounds read low 1.01 | locus YDR162C, strain NBP2, active compounds read low 0.995 | locus YDR195W, strain ref2 1.02 | locus YDR297W, strain sur2, active compounds read low 1.01 | locus YDR318W, strain mcm21, active compounds read low 0.979 | locus YDR334W, strain swr1, active compounds read low 0.981 | locus YDR335W, strain msn5, active compounds read low 0.991 | locus YDR363W, strain ESC2, active compounds read low 0.996 | locus YDR388W, active compounds read low 0.982 | locus YDR392W, strain spt3, active compounds read low 0.885 | locus YDR502C, strain sam2, active compounds read low 0.981 | locus YEL003W, strain gim4, active compounds read low 1 | locus YEL037C, strain rad23, active compounds read low 0.961 | locus YEL061C, strain CIN8 (second series), active compounds read low 0.979 | locus YEL061C, strain CIN8, active compounds read low 1 | locus YER002W, strain NOP16, active compounds read low 1.02 | locus YER015W, strain faa2, active compounds read low 0.976 | locus YER016W, strain bim1, active compounds read low 0.989 | locus YER110C, active compounds read low 0.986 | locus YER111C, strain swi4, active compounds read low 0.98 | locus YER155C, strain BEM2 (second series), active compounds read low 0.874 | locus YER155C, strain BEM2, active compounds read low 0.989 | locus YER167W, strain BCK2, active compounds read low 0.995 | locus YFR010W, strain ubp6, active compounds read low 0.975 | locus YGL078C, strain dbp3, active compounds read low 0.978 | locus YGL086W, strain mad1, active compounds read low 0.995 | locus YGL167C, strain pmr1, active compounds read low 0.983 | locus YGL173C, strain kem1, active compounds read low 0.985 | locus YGL227W, strain vid30, active compounds read low 0.976 | locus YGL240W, strain doc1, active compounds read low 1.01 | locus YGL248W, strain PDE1, active compounds read low 1.01 | locus YGL253W, strain hxk2, active compounds read low 0.993 | locus YGR135W, strain pre9, active compounds read low 0.963 | locus YGR252W, strain gcn5, active compounds read low 0.94 | locus YHR013C, strain ard1, active compounds read low 0.968 | locus YHR027C, strain rpn1, active compounds read low 0.981 | locus YHR030C, strain SLT2, active compounds read low 1.01 and 0.952 | locus YHR079C, strain IRE1 (second series), active compounds read low 0.987 | locus YHR079C, strain IRE1, active compounds read low 0.96 | locus YHR094C, strain hxt1, active compounds read low 0.975 | locus YHR129C, strain ARP1, active compounds read low 1.01 | locus YHR142W, strain chs7, active compounds read low 0.912 | locus YHR200W, strain rpn10, active compounds read low 0.99 | locus YIL066C, strain RNR3, active compounds read low 1 | locus YIL073C, strain SPO22, active compounds read low 0.987 | locus YIL125W, strain kgd1, active compounds read low 0.945 | locus YIR030C, strain dcg1, active compounds read low 0.986 | locus YJL092W, strain hpr5, active compounds read low 0.92 | locus YJL095W, strain BCK1 (second series), active compounds read low 0.996 | locus YJL095W, strain BCK1, active compounds read low 1 and 0.969 | locus YJL115W, strain asf1, active compounds read low 0.969 | locus YJL129C, strain trk1, active compounds read low 0.909 | locus YJL134W, strain LCB3, active compounds read low 0.997 | locus YJL154C, strain vps35, active compounds read low 0.989 | locus YJL164C, strain tpk1, active compounds read low 0.976 | locus YJL166W, strain qcr8, active compounds read low 0.977 | locus YJL168C, strain set2, active compounds read low 0.979 | locus YJL187C, strain SWE1 (second series), active compounds read low 1 | locus YJL187C, strain SWE1, active compounds read low 0.991 | locus YJR043C, strain POL32, active compounds read low 1.02 | locus YJR066W, strain TOR1, active compounds read low 0.911
